Screening results deposited in PubChem by National Center for Advancing Translational Sciences (NCATS).
DT40 TDP1 no CPT: qHTS for Inhibitors of human tyrosyl-DNA phosphodiesterase 1 (TDP1): qHTS in cells in absence of CPT. Potency, µM (highest dose often 46.2 µM), for inactives: at the highest dose activity change, negative = growth inhibition, hits mostly inhibitors. DT40 Tdp1-/- hTDP1 cells, no CPT, ATP luminescence, 48 h. 420,000 compounds, 15% hits. AID 686978, 2013; note: potency is the fitted concentration of half-maximal effect; nearly all actives have a fitted effect of over 55% in size
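DT40 Tdp1-/-;hTDP1 cells, no CPT (DMSO vehicle only), 400 cells/well; compounds pin-transferred; ≥48 hr, 37 °C; CellTiter-Glo 30 min RT dark, luminescence read.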
RORg inh: inhibitors of mouse ROR gamma transcriptional activity | Potency, µM (titrated, usually from 53.6 µM), inactives show top-dose activity change, negative = inhibition, hits mostly inhibitors | 310,000 compounds, 5.4% hits | Drosophila S2 Gal4-RORgamma UAS-luciferase reporter, 20 h | P51450; note: potency is the fitted concentration of half-maximal effect; nearly all actives have a fitted effect of over 60% in size
Target sequence (P51450 whole entry, looked up, the tested form may be a part): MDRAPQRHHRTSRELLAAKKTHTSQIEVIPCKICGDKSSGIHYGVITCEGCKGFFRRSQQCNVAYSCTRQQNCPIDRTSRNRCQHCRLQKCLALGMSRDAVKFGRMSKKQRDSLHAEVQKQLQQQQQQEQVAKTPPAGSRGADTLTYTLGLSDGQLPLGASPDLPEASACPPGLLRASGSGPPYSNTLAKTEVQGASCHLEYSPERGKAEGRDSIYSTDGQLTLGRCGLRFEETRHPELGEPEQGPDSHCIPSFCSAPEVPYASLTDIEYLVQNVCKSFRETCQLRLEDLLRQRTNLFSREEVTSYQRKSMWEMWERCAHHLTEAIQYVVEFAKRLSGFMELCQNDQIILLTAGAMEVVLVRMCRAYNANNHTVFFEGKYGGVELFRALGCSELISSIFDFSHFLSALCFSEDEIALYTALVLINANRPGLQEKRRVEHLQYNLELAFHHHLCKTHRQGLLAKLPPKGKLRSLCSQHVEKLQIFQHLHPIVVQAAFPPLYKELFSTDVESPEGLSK
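Compounds are pin-transferred onto Drosophila Schneider cells expressing a copper-inducible Gal4–ROR gamma transactivation domain fusion. After 1 hr, copper sulfate is added to 700 uM final; luciferase is read 20 hr later.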
Gal4-VP16 FLuc: inhibits Gal4-VP16 luciferase reporter, ROR gamma counter-screen; Drosophila S2 Gal4-VP16 UAS-luciferase, luminescence, 20 h; Potency, µM (series often up to 53.6 µM), for inactives: at the highest dose activity, negative = inhibition, actives largely listed as inhibitors; 310,000 compounds, 3.5% hits;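 note: Gal4-VP16 expression switched on by copper sulfate through the metallothionein promoter; potency is the fitted concentration of half-maximal effect; nearly all actives have a fitted effect of over 50% in size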
TDP1 cell CPT: growth inhibition of DT40 Tdp1-/-;hTDP1 cells with camptothecin (screen for TDP1 inhibitors) | chicken DT40 Tdp1-/-;hTDP1 cells + 20 nM CPT, ATP luminescence, 48 h | Potency, µM (titrated, usually from 46.2 µM), without a hit: top-dose activity change, negative = growth inhibition, actives largely listed as inhibitors | 420,000 compounds, 12% hits; note: potency is the fitted concentration of half-maximal effect; nearly all actives have a fitted effect of over 55% in size
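Chicken DT40 Tdp1-/- cells complemented with human TDP1, 400 cells/well, exposed to compounds plus 20 nM camptothecin for at least 48 h at 37 C; viability read as ATP content by CellTiter-Glo luminescence.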
LDHA inh: inhibitors of human lactate dehydrogenase A; AID 1347041; P00338; activity change, % (values are at about 110 or 230 µM); purified LDHA, NADH/diaphorase-resazurin fluorescence; hits give low values; 480,000 compounds, 0.15% hits; in the data active = activity change below about -30%; inconclusive = mostly about -25% to -30%;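 note: plate controls were DMSO wells for no effect and wells without enzyme for full effect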
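Resorufin fluorescence (ex540/em590), read at 0 and 20 min after diaphorase/resazurin addition, reports the NADH left after a 5 min room-temperature reaction of 2 nM human LDH5 with 0.06 mM NADH and 0.2 mM pyruvate.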
IL1B secr inh: blocks inflammasome-driven IL-1 beta release. THP-1 LPS/ATP IL-1B secretion, AlphaLISA, 16 h; hits give low values. activity change, % at 57.5 µM. 360,000 compounds, 4.7% hits; in the data active = activity change below about -50%; inconclusive = mostly about -30% to -49%
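THP-1 cells pretreated 1 hr with compounds (up to 57.5 uM final), then stimulated with LPS (250 ng/mL final) plus ATP (1.25 mM final); secreted IL-1B measured by AlphaLISA after 16 hr, decreased signal indicating inhibition.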
* = called active by the depositor; ? = inconclusive; nt = no result shown; ! = not active in a repeat; [ ] = remark or other dose. Most compounds without a hit are left out; they make up all but 18% or so of the library. Unless noted, calls come from the whole dose curve; as a rule, active = well fitted curve in the direction sought with a large enough effect; inconclusive = small, poorly fitted or top-dose-only effect, or another doubt; inactive = no such curve, though single readings can be large; an effect the other way counts as inactive or inconclusive. Unless noted, % is set by controls: 0 for no effect and ±100 for the full control effect.

SMILES	DT40 TDP1 no CPT	RORg inh	Gal4-VP16 FLuc	TDP1 cell CPT	LDHA inh	IL1B secr inh
COc1ccccc1C(=O)Nc1cc(Cl)ccc1-n1cncn1	0%	11µM*	-15%	?	-2	-2
CCn1c(-n2nc(C)cc2C)nc2c1c(=O)n(CC(=O)C(C)(C)C)c(=O)n2C	nt	nt	nt	nt	-4	nt
O=[N+]([O-])c1ccc(N2CCN(C(=S)c3cccc([N+](=O)[O-])c3)CC2)cc1	21µM*	4%	-7%	15µM*	-11	-16
Cc1ccc(NC(=O)c2cc(-c3cccc(O)c3)on2)cc1C	?	6%	?	?	-5	-12
c1ccc(-c2[nH]ncc2-c2ccnc3ccccc23)nc1	nt	2µM*	3.2µM*	nt	nt	nt
CN(Cc1ccccc1)c1ccc(/C=C/c2nc3ccccc3s2)cc1	0.1µM*	nt	nt	0.32µM*	-2	nt
O=C(Nc1csc([N+](=O)[O-])c1)Nc1c(Cl)cccc1Cl	16µM*	-7%	-3%	?	-11	-10
CCOc1cc(/C=C(\C#N)c2[nH]nc(N)c2C#N)ccc1O	10µM*	20%	?	?	19	-65*
COc1cc(-c2nc(SCC(=O)Nc3ccc(C)cc3)c(-c3ccc(F)cc3)[nH]2)cc(OC)c1OC	15µM*	nt	nt	?	-3	nt
O=C(NCCCN1CCOCC1)c1ccc2c(c1)N(Cc1ccc(F)cc1)CCS2	?	5%	8%	16µM*	0	-5
COc1cc(NC(=O)C2CCN(S(=O)(=O)c3ccc4c(c3)oc(=O)n4C)CC2)cc(OC)c1	21µM*	nt	nt	?	0	nt
CCC1=Nc2cc(C(=O)O)ccc2Sc2ccccc21	-9%	15%	1%	0%	-6	19
CCN1CCOC(=O)C1CC(=O)Nc1cc(C)ccc1OC (configuration not stated)	2.6µM*	nt	nt	5.2µM*	-4	nt
COc1cc(/C=C/C(=O)OCC(=O)NC(=O)NC23CC4CC(CC(C4)C2)C3)ccc1OCC#N	21µM*	?	-14%	?	-5	?
O=C(CSCc1ccccc1Cl)NNC(=S)Nc1ccccc1	?	16µM*	-7%	-11%	-7	-21
CN(C)S(=O)(=O)c1ccc(S(=O)(=O)N(CC(=O)Nc2ccccc2)Cc2ccco2)cc1	-25%	?	?	-22%	-3	11
COC(=O)c1ccc(COc2cccc3ccccc23)o1	nt	nt	nt	nt	68	nt
c1cc2cc(-c3c(-c4ccc5c(c4)OCO5)noc3-c3ccsc3)ccc2[nH]1	3.2µM*!	37%	-7%	?	-6	-57*
Cc1ccc(C)c(N(C(=O)Cc2cccs2)C(C(=O)NC2CCCC2)c2ccc(C)o2)c1 (configuration not stated)	13µM*	-37%	-24%	23µM*	-3	4
C#CC(CC)(CC)NC(=O)c1cc(Cl)c(OC)c(OC)c1	nt	nt	nt	nt	10	nt
O=C(NCC(c1cccs1)N1CCOCC1)c1cc(=O)c2cc(Br)ccc2o1 (configuration not stated)	nt	nt	nt	nt	-31*	nt
CN(CC(=O)Nc1ccc(F)cc1)C(=O)COc1ncnc2sccc12	nt	nt	nt	nt	-7	nt
O=C(O)c1cccc(CN2C(=O)S/C(=C/c3cccc([N+](=O)[O-])c3)C2=O)c1	?	5.6µM*	7.1µM*	?	0	-27
CCOc1ccc(N(CC)S(=O)(=O)N2CCCC(C(=O)Nc3ccc(OC)c(OC)c3)C2)cc1 (configuration not stated)	?	nt	nt	?	2	nt
COc1ccc(OC)c(C2C(C(=O)c3ccccc3)=C(C)Nc3nc4ccccc4n32)c1 (configuration not stated)	?	7.1µM*	-11%	-22%	-2	25
SMILES	DT40 TDP1 no CPT	RORg inh	Gal4-VP16 FLuc	TDP1 cell CPT	LDHA inh	IL1B secr inh
COc1ccc(NC(=O)CN2CCN(CC(=O)Nc3ccccc3Cl)CC2)c(OC)c1	18µM*	11%	5%	18µM*	3	0
Cc1cc(C)c(S(=O)(=O)N2CCN=C2c2ccccc2)c(C)c1	16µM*	-19%	-18%	?	-3	20
CCCCCCCCCCCC[N+](C)(C)Cc1ccccc1	1.7µM*	nt	nt	1.5µM*	nt	nt
O=C(Nc1ccc(OCC(F)(F)C(F)F)c(C(F)(F)F)c1)c1ccc(Cl)cc1	?	nt	nt	23µM*	3	-104*
CCN(Cc1ccncc1)C(=O)c1cc(COc2ccc(C)c(C)c2)on1	?	91%	?	-27%	0	-53*
CCOC(=O)C(NC(=O)C1C2CC3CC(C2)CC1C3)C(=O)OCC (configuration not stated)	nt	nt	nt	nt	10	nt
COc1ccc(NC(=O)C2Cc3c(-c4cccc(C(N)=O)c4)ccnc3O2)cc1OC (configuration not stated)	7.3µM*	nt	nt	12µM*	0	16
O=c1oc(-c2ccc(F)cc2)nn1CC(O)COc1ccc(Br)cc1 (configuration not stated)	nt	nt	nt	nt	2	nt
CCc1ccccc1NC(=O)C1CCCN(S(=O)(=O)c2cccc3nsnc23)C1 (configuration not stated)	?	nt	nt	?	-7	nt
O=C(c1ccc2c(c1)OCO2)N1CCN(CCN2C(=O)c3cccc4cccc(c34)C2=O)CC1	-29%	nt	nt	12%	-12	20
O=c1[nH]c(=O)n(-c2ccccc2)c2c1C(C(F)(F)F)(C(F)(F)F)N=C(CCC1CCCCC1)N2	18µM*	-1%	-16%	?	-2	21
O=C(Nc1ccc(Cl)c(Cl)c1)Nc1nnc(-c2ccncc2)o1	nt	nt	nt	nt	-10	nt
CCN(Cc1ccc(OC)c(F)c1)C(=O)CN1CCC(c2nc3ccccc3s2)CC1	nt	nt	nt	nt	-1	nt
O=C(NCC1CCCO1)C(c1cccs1)N(Cc1ccccc1Cl)C(=O)c1ccc(-c2ccccc2)[nH]1 (configuration not stated)	23µM*	25%	-16%	?	-3	?
NC1=NC(=Nc2cccc(S(N)(=O)=O)c2)c2ccccc21	-15%	-19%	0%	-18%	-9	?
C=CCc1ccccc1OCC(O)CN(C(C)C)C(C)C (configuration not stated)	23µM*	-16%	-1%	-24%	-1	-17
O=C(C[C@@H]1C[C@@H]2c3cc(NS(=O)(=O)c4ccc(F)cc4)ccc3O[C@@H]2[C@H](CO)O1)NCc1ccc(Oc2ccccc2)cc1	?	nt	nt	?	-1	-11
Cn1c(SCC(=O)Nc2cccc(Br)c2)nnc1-c1cc2ccccc2o1	-25%	17%	-9%	-18%	0	70
COc1cc(-c2noc(C)c2C(=O)NCCc2ccccc2)cc(OC)c1OC	?	nt	nt	?	0	3
COc1ccc(CCn2c(N)c(S(=O)(=O)c3cccs3)c3nc4ccccc4nc32)cc1OC	?	31%	-7%	?	3	-55*
